About 1,300 (0.37%) of roughly 350,000 compounds were called active. This excerpt belongs to a sample that is enriched for actives. Unmarked numbers belong to inactive results. Cut-off read from the data, not from the text of the source: active = response mostly above about 7.3% (no sharp cut-off); inactive = mostly below about 5.4%.
Test: yeast vacuolar ATPase proton transport modulators – pHLuorin cytosolic pH fluorescence, primary screen (AID 504577)
Conditions: S. cerevisiae, at 10 µM, hits give high values

Compound | response
OC1CN=C2Sc3ccccc3N2C1 (stereo not drawn) | 3.08%
CC(=O)N1CCN(CCN=CC2=C(O)CC(C)(C)CC2=O)CC1 | 0.38%
COc1ccc(S(=O)(=O)N(C)C)cc1NC(=O)COC(=O)c1n[nH]c2ccccc12 | -1.42%
O=C(CNC(=O)c1cc(S(=O)(=O)N2CCOCC2)ccc1N1CCCC1)Nc1ccc(F)c(F)c1 | -1.89%
Nc1nc(O)c(CC(=O)O)s1 | 4.17%
COc1cc(C2c3cc4c(cc3C(O)C3COC(=O)C23)OCO4)cc(OC)c1OC (stereo not drawn) | 1.36%
CC1=C/C(=N\OS(=O)(=O)c2ccccc2)C=CC1=O | 32.8% (active)
Cc1cc(C#N)c(SCC(N)=O)nc1-c1ccc(F)cc1 | 1.45%
COCCN1C2=C(COC(C)(C)C2)C(=S)NC1c1ccccc1 (stereo not drawn) | 1.2%
CC(NC(=O)C1CCCN(S(=O)(=O)c2ccc(-n3cnnn3)cc2)C1)c1ccc(F)cc1 (stereo not drawn) | 0.08%
O=C(CSc1ccccc1)Nc1cccc(S(=O)(=O)N2CCOCC2)c1 | 0.62%
CCNC(=S)N1CCN(CCN=CC2=C(O)CC(C)(C)CC2=O)CC1 | 20.1% (active)
CCN(CC(=O)Nc1c(F)cccc1F)C(=O)c1ccc(-c2ccc(C(C)=O)cc2)o1 | 0.89%
Cc1cccc(C(=O)Nc2ccc3c(c2)C(=O)N(CC(C)C)C3=O)c1 | -0.72%
CNC(=O)c1csc(Cc2c(Cl)sc3ccc(Cl)cc23)n1 | 12.4% (active)
O=c1[nH]c2ccccc2n2c(-c3ccccc3)nnc12 | -3.47%
Cc1cc(=O)[nH]c(SCC(N)=O)c1C#N | 23.4% (active)
CC(=O)C(CC(=O)N1CCCC1)C(=O)Nc1ccc(Cl)cc1 (stereo not drawn) | 1.4%
CCC(C)[C@H](NC(=O)N1CCn2c1nc1ccccc12)C(=O)NCc1ccc(OC)cc1 (stereo partly drawn) | 4.62%
CC1(C)C/C(=C(/C#N)C(N)=O)CCO1 | -3.69%
O=C(OCCN1C(=O)c2ccccc2C1=O)Oc1ccccc1 | -2.47%
Cc1cc(-c2ccc(S(=O)(=O)N3CCN(c4cccc(C(F)(F)F)c4)CC3)s2)on1 | 1.88%
COc1ccc(CCc2nc(-c3cccs3)no2)cc1 | 1.75%
